These results are taken from PubChem BioAssay (NCI).

Common to all, as to experiment: NCI-60 one-dose screen, 48 h (100 = growth as untreated, 0 = no growth, -100 = all killed)
Settings in all cases: 10 µM unless noted

Assay [1] has as its system OVCAR-8 ovarian.
Assay [2] concerns OVCAR-5 ovarian.
Assay [3] concerns OVCAR-4 ovarian.
For assay [4], the system named is SK-OV-3 ovarian.
The test system of assay [5] is IGROV1 ovarian.
The subject of assay [6] is OVCAR-3 ovarian.
Assay [7] relates to HS 578T breast.
For assay [8], the system named is NCI/ADR-RES ovarian.
Assay [9] deals with T-47D breast.
In assay [10] the test system is RPMI-8226 leukemia.

About 83,000 compounds went through this panel and 20% of them were active in at least one assay; those are over-represented in the sample as a whole.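 Note: values are percent growth. 100 is the growth of untreated cells, values between 100 and 0 indicate rising inhibition; between -100 and 0 indicates cell death.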 A number with no mark means an inactive call. The source made the active and inactive calls. The calls were made as follows: active = growth percent below 10; inactive = the rest.

As for `CCOC(=O)c1sc(-c2ccc(OS(=O)(=O)c3cccs3)c(C=O)c2)nc1C`, the growth was -5.05% (active) in assay [1]; 33.1% in assay [2]; 4.5% (active) in assay [3]; 123% in assay [4]; -36.2% (active) in assay [5]; -9.03% (active) in [6]. Further, the growth in assay [7] is 11.2%; in assay [8], -2.63% (active); in assay [9], 19.1%.
For the compound `O=C(NC1CCN(Cc2ccccc2)CC1)c1cc2nc(-c3ccc(Cl)s3)cc(C(F)(F)F)n2n1`, the growth in assay [10] was -18.4% (active); in assay [2] it was 93.2%; in assay [3], 66.4%; in assay [4], 92.6%; in assay [5], 118%; in assay [6], 89.9%. The figures for the growth in assay [7] and in assay [8] were 87.3% and 94.4%, respectively.
With `CN1C(=O)N(C)C2C1NN=c1s/c(=C\c3ccc(Cl)cc3Cl)c(=O)n12` (stereo not drawn), the growth was 27.2% in assay [1]; 32.5% in assay [2]; 36.9% in assay [3]; 16.4% in [5]; 3.93% (active) in assay [6]; 23% in assay [7]. Also, the growth is 14.9% in [8] and 72.1% in assay [9].
As for `CCOC(=O)CSc1c(-c2ccccc2)c2cc(Cl)ccc2[nH]c1=O`, the growth was 115% in assay [1]; 105% in assay [2]; 89.1% in assay [3]; 107% in [4]; 99.1% in assay [5]; 106% in [6]. Moreover, the growth was 84.2% in [7], 84.3% in [8] and 98.1% in [9].
`Cc1c(-c2csc(-n3nc(C(F)(F)F)cc3C(F)(F)F)n2)no[n+]1[O-]`: the growth in assay [10] is 97.2%; in assay [1] it was 99.2%; in assay [2], 99.2%; in assay [5] it was 102%; in assay [6], 114%; in assay [7] it was 98.2%. The growth in assay [8] was 105%; in assay [9] it was 87.5%.
As to `CC[C@H](C)[C@@H](C(=O)OC)n1cc(CNC(=O)[C@@H](Cc2ccccc2)NC(=O)OCc2ccccc2)nn1`, the growth in assay [10] was 90.1%; in assay [1] it was 91.3%; in [3] it was 105%; in [4], 109%; in assay [5], 92.2%; in assay [6], 115%. Besides, the values for the growth in assay [7], in assay [8] and in assay [9] were 101%, 94.4% and 107%, respectively.
As to `COc1ccc(-c2nnc(COc3ccc(C(=O)/C=C/c4ccco4)cc3)o2)cc1`, the growth is 73.9% in assay [1]; 97.7% in [2]; 67.9% in assay [3]; 92.8% in assay [4]; 87.6% in assay [5]; 64.1% in assay [6]. For the same compound, the figures for the growth in assay [7], in assay [8] and in [9] were 92.6%, 89.2% and 80.6%, respectively.
As for `O=Nc1c(O)ccc2ccccc12.O=Nc1c(O)ccc2ccccc12.O=Nc1c([O-])ccc2ccccc12.[Fe+3]`, the growth in [1] is 98.4%; in assay [2], 109%; in [3], 104%; in assay [4], 112%; in assay [5] it was 91.1%; in assay [6], 102%. Also, the growth in assay [7] is 113%; in [8], 104%; in assay [9], 104%.
As to `O=C(/C=C/c1ccccn1)c1ccc(OCc2nnc(-c3ccc(Cl)cc3)o2)cc1`, the growth in assay [1] is 20.8%; in assay [2] it was 89.6%; in assay [3], 31%; in assay [4], 26.8%; in [5] it was -22.6% (active); in assay [6], 18.6%. Further, the growth in [7] was 65.7%; in assay [8], 42.5%; in [9] it was -13.7% (active).
